What is called inhibition is the change of the read-out against control, counted positive when it falls.

Hit rate of the full screen: of about 320,000 compounds, about 1,300 (0.41%) were called active. Another 3% or so got no clear call; they are omitted. The rule behind the calls is not given here. Not all results are given here. Measured potencies and affinities stand elsewhere.

The assay can be described thus: growth inhibition of non-replicating M. tuberculosis (AID 488890).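 Note: plate controls were DMSO cells for no effect and high antibiotic wells for full effect.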 The following applies: Mycobacterium tuberculosis non-replicating, at 25 µM, stronger effect = higher value.
Consider `COc1ccc(-n2c(CN3CCN(C)CC3)nc3ccc([N+](=O)[O-])cc3c2=O)c(OC)c1`, for which the inhibition came out at 1.89%.
Turning to `COc1ccc(C(=O)CC(=O)C(=O)Nc2c(C)cccc2C)cc1`, the inhibition stood at 78.4%.
For `O=C(C1CCN(S(=O)(=O)c2ccc(Br)cc2)CC1)N1CCOCC1`, the inhibition is -10.1%.
Consider `COC(=O)c1ccc(C)c(NC(=O)Cc2ccc([N+](=O)[O-])cc2)c1`, for which the inhibition was 21.2%.
Turning to `COc1ccc(S(=O)(=O)N2CCC(C(=O)NCCOc3ccccc3F)CC2)cc1OC`, the inhibition is 24.4%.
`CC(=O)Nc1cccc(OCC(=O)Nc2ccccc2)c1`: the inhibition is -8.67%.
`COC(=O)N/N=C/c1cccc(OCCSc2ccc(Cl)cc2)c1`: the inhibition turned out to be 74.7%.
In the case of `COC(=O)COc1cccc(NC(=O)C(c2ccccc2)c2ccccc2)c1`, the inhibition stood at 3.23%.
On to `CCC(=O)c1ccc(OCC(=O)Nc2ccc3c(c2)OCCO3)cc1`, for which the inhibition turned out to be 69.5%.
As to `CC(=O)Oc1ccc(/C=N/NC(=O)CCSc2ccccc2)cc1`, the inhibition is 9.49%.
`COc1ccc(/C=N/OCC(=O)Nc2ccc3c(c2)OCO3)c(OC)c1`: the inhibition was 59.9%.
As to `O=C(COc1ccccc1F)Nc1ccc2c(c1)OCCO2`, the inhibition was 52.5%.
For the molecule `Cc1cc(NC(=O)CO/N=C/c2ccc3c(c2)OCO3)ccc1Br`, the inhibition is -0.49%.
Then `COc1cc(OC)cc(C(=O)OCc2cc3ccccc3[nH]c2=O)c1`, with -16%; and `COc1ccc(NC(=O)/C(=C/c2cccs2)NC(=O)c2ccco2)cc1`, with -0.67%.
For the molecule `Nc1cc(N)nc(SCC(=O)Nc2ccc3c(c2)OCO3)n1`, the inhibition was 2.02%.
For `CS(=O)(=O)Oc1ccc(/C=N/NC(=O)c2ccncc2)cc1`, the inhibition was 60.2%.
Take `O=c1cc(-c2ccccc2)nc2nc(SCc3ccccc3)[nH]n12`: the inhibition is 60.3%.
Turning to `O=C(CCn1c(=S)oc2ccccc21)Nc1ccccc1Br`, the inhibition is -5.39%.
As to `O=C(O)c1ccc2c(c1)C(=O)N(NC(=O)c1ccccc1)C2=O`, the inhibition was -12.7%.
As for `COC(=O)c1ccc(NC(=O)COc2ccc3c(c2)OCO3)cc1`, the inhibition was determined as 79.3%.
Take `CCc1ccccc1NC(=O)COc1ccc2c(c1)OCO2`: the inhibition was 65.4%.
For the molecule `CC1=C(C(=O)Nc2ccccc2C(F)(F)F)C(c2sccc2C)NC(=S)N1` (centres undefined), the inhibition was -0.9%.
`Cn1c(=O)c(-c2ccccc2)c(O)c2ccccc21`: the inhibition was 23.1%.
On to `COc1ccc(Oc2c(O)c3ccccc3n(C)c2=O)cc1`, for which the inhibition turned out to be 9.82%.
Turning to `CCCCn1c(=O)c(C(=O)Nc2ccccc2)c(O)c2ccccc21`, the inhibition was -12.7%.
As for `CCCCCn1c(=O)c(-c2nc3ccccc3[nH]2)c(O)c2ccccc21`, the inhibition came to 1.53%.
Turning to `CCCCCn1c(=O)c(C(=O)Nc2ccccc2)c(O)c2ccccc21`, the inhibition is 16.7%.
For the molecule `CCCCCCn1c(=O)c(C(=O)Nc2cccc(C)n2)c(O)c2ccccc21`, the inhibition was -13.9%.
As for `CNC(=O)c1c(O)c2cccc3c2n(c1=O)CCC3`, the inhibition came to 45.4%.
Then `CC(C)NC(=O)c1c(O)c2cccc3c2n(c1=O)CCC3`, with 11.9%; and `CCCCn1c(=O)c(C(=O)Nc2ccccc2C)c(O)c2ccccc21`, with -11.7%.
Turning to `CCCCCn1c(=O)c(C(=O)Nc2ccccc2Cl)c(O)c2ccccc21`, the inhibition was -6.13%.
Consider `CC1C/C(=N\NC(=O)c2ccc(NS(=O)(=O)c3ccc(Br)cc3)cc2)CC(C)(C)C1` (centres undefined), for which the inhibition was -12.6%.
`Cc1nc(CCNC(=O)COc2ccccc2)cs1`: the inhibition was -16%.
For `CCCC(=O)n1nc(-c2ccc(Cl)cc2)nc1SC`, the inhibition was 64.9%.
`O=C(CSc1nnc(Nc2ccccc2)s1)Nc1ccc(S(=O)(=O)N2CCOCC2)cc1`: the inhibition was determined as 6.81%.
With `Cc1cccc(N2CCN(C(=O)c3cc(=O)[nH]c4ccccc34)CC2)c1C` the figure was 24.4%; with `CCCC(C)C1c2c(c(C)c(C)oc2=O)Oc2c(C)c(C)oc(=O)c21` (centres undefined), 25.8%; with `O=C1c2ccccc2C(=O)N1OS(=O)(=O)c1ccccc1`, 19%.
With `Cc1nn(C)cc1/C=N\NC(=O)c1ccc2c(c1)c(C)c(C)n2Cc1ccccc1` the figure was -7.16%; with `CCOc1ccccc1NC(=O)NCc1ccccc1F`, 13.2%; with `COc1ccc(/C=N/NC(=O)c2cccc(NC(=O)c3ccccc3)c2)c(C(=O)O)c1OC`, 31.1%.
As for `Cc1c(CCC(=O)N[C@@H](C)C(=O)O)c(=O)oc2cc3occ(-c4ccccc4)c3cc12`, the inhibition worked out at 0.57%.
Then `NS(=O)(=O)c1cc(C(=O)NCCc2ccccn2)ccc1Cl`, with 7.03%.
As to `Cc1ccc(/C=N/NC(=O)c2ccccn2)s1`, the inhibition was 59.8%.
For `Cc1ccsc1/C=N/NC(=O)c1cccnc1`, the inhibition is -17.1%.
On to `Cc1ccsc1/C=N/NC(=O)c1ccc([N+](=O)[O-])cc1`, for which the inhibition is -7.45%.
With `Cc1ccc(/C=N/NC(=O)c2ccc(C(=O)N/N=C/c3ccc(C)s3)o2)s1`, the inhibition is -14.7%.
As to `Cn1cccc1/C=N/NC(=O)c1cccnc1`, the inhibition is 6.3%.
In the case of `Cc1cccc(C)c1-n1c(C)cc(/C=N/NC(=O)c2ccncc2)c1C`, the inhibition is 78%.
Take `O=C(N/N=C/c1cccn1-c1ccccc1)c1ccncc1`: the inhibition was found to be 52.4%.
Regarding `Cc1ccc(-n2c(C)cc(/C=N/NC(=O)c3ccncc3)c2C)c(C)c1`, the inhibition is 73.9%.
Consider `Nn1c(SCC(=O)NC2CCCCC2)nnc1-c1ccccc1F`, for which the inhibition came to 9.14%.
For the molecule `COC(=O)Nc1ccc(S(=O)(=O)N2CCCC(C(=O)Nc3cccc4c3OCCO4)C2)cc1` (centres undefined), the inhibition turned out to be 17.4%.
Turning to `Cc1ccc(C(=O)N/C(=C/c2ccc(Cl)cc2)C(=O)Nc2cccc(C(=O)O)c2)cc1`, the inhibition amounted to 17%.
With `Cc1cc(NC(=O)CCC(=O)N(CC(=O)NCC2CCCO2)c2ccc(C)c(C)c2)no1` (centres undefined) the figure was -4.55%; with `COc1nc(NCCO)nc(Nc2ccc([N+](=O)[O-])cc2)n1`, -18%; with `CSc1ccc(CCNC(=O)C2CCCN(c3nn4c(=O)cc(C)nc4s3)C2)cc1` (centres undefined), 5.95%.
Then `CC1(C(O)(C#CCN2CCCCC2)c2ccccc2)CCCC1` (centres undefined), with 3.27%; and `Clc1ccc(Cl)c(-c2nc(-c3ccncc3)no2)c1`, with -30.7%; and `CCc1ccc(OCC(=O)N2CCN(c3ccccc3F)CC2)cc1`, with 52.6%.
For `COC(=O)c1ccccc1NC(=O)COC(=O)c1cccnc1`, the inhibition was found to be 2.43%.
For the molecule `Cc1cccc(CN2CCSCC2)c1`, the inhibition stood at 21.4%.
Take `Cc1ccc(NC(=O)CNC(=O)c2ccc(C)s2)nc1`: the inhibition is -9.04%.
On to `Cc1ccc(/C=N/NC(=O)c2ccc(-c3ccccc3)cc2)o1`, for which the inhibition worked out at 4.22%.
With `O=C(N/N=C/c1ccc(Br)s1)c1cccs1`, the inhibition was determined as 79.8%.
`Cc1ccc(/C=N/NC(=O)c2cccnc2)o1`: the inhibition stood at 7.34%.
With `O=C(N/N=C\c1cc(Br)cs1)c1ccncc1` the figure was 71.3%; with `O=C(N/N=C/c1cc(Br)cc(Br)c1O)c1ccncc1`, 57.1%.
Consider `O=C(N/N=C/c1cc(Br)c(Br)o1)c1cccnc1`, for which the inhibition was found to be 40.9%.
`O=C(N/N=C\c1ccncc1)c1ccc(Br)s1`: the inhibition was found to be 15.2%.
In the case of `Cc1ccc(/C=N/NC(=O)c2cccnc2)s1`, the inhibition was determined as 75.2%.
As to `COc1cc(NS(=O)(=O)c2ccc(NC(=S)NC(=O)c3ccc(F)cc3)cc2)nc(OC)n1`, the inhibition was determined as 42.3%.
With `CCn1c(CN2CCOCC2)nnc1SCC(=O)Nc1cccc(C)c1`, the inhibition was -3.97%.
With `O=C(NCCC(=O)N1CCC2(CC1)NCCc1[nH]cnc12)c1ccc(Br)cc1` the figure was 10.4%; with `Cn1ncc2c(Nc3ccc(Br)cc3)nc(Nc3ccc(Br)cc3)nc21`, 9.77%.
Consider `O=C(N/N=C/c1cn(-c2ccccc2)nc1-c1cc2ccccc2o1)c1ccncc1`, for which the inhibition is 42.8%.
With `O=C(N/N=C/c1cn(-c2ccccc2)nc1-c1cccs1)c1ccncc1`, the inhibition came to 48.3%.
Consider `COc1ccc(N=C2NC(=O)C(CC(=O)NCCc3ccc(OC)c(OC)c3)S2)cc1` (centres undefined), for which the inhibition was 14.1%.
As for `CC(NC(=O)c1ccc2c(=O)n3c(nc2c1)CCC3)c1ccc(S(N)(=O)=O)cc1` (centres undefined), the inhibition is -7.93%.
On to `Cc1ccc(S(=O)(=O)N2CCCN(C(=O)c3cc4ccccc4[nH]3)CC2)cc1`, for which the inhibition came to 11.2%.
For the molecule `COc1cccc(NC(=O)NNS(=O)(=O)c2ccc(OC)cc2OC)c1`, the inhibition was -16.4%.
With `CN1CCN(C(c2cccnc2)c2ccc3cccnc3c2O)CC1` (centres undefined) the figure was 28.6%; with `Oc1c(C(c2ccccn2)N2CCCCC2)cc(Cl)c2cccnc12` (centres undefined), 75.4%.
In the case of `CCCCOc1ccc(NC(=O)CSc2nnnn2C)cc1`, the inhibition is 18.5%.
As to `Cn1cccc1/C=C1/C(=O)NC(=O)N(Cc2ccc(F)cc2)C1=O`, the inhibition was 74.5%.
As for `Cn1cccc1/C=C1\C(=O)NC(=O)N(Cc2ccccc2)C1=O`, the inhibition stood at 73%.
Regarding `CC1CN(c2nc3ccccn3c(=O)c2C=O)CC(C)O1` (centres undefined), the inhibition amounted to 1.76%.
As for `CCCn1nnc(NC(=O)c2ccc(-c3cccc(Cl)c3)o2)n1`, the inhibition was 59.5%.
For the molecule `CCn1nnc(NC(=O)c2ccc(-c3ccccc3[N+](=O)[O-])o2)n1`, the inhibition is 9.81%.
Regarding `CCn1nnc(NC(=O)c2ccc(Br)o2)n1`, the inhibition is -5.58%.
For `CCn1nnc(NC(=O)Cc2ccc(Cl)cc2)n1`, the inhibition was 11.1%.
Consider `CCCCc1ccc(-c2nc(-c3ccncc3)no2)cc1`, for which the inhibition was found to be 22.1%.
Consider `Cc1ccc(NC(=O)c2ccccc2)cc1`, for which the inhibition was 25.8%.
Consider `CC1=C(C(=O)Nc2ccccc2)S(=O)(=O)CCO1`, for which the inhibition was found to be 68.2%.
As to `CCOc1cc(C(=O)Nc2cc(=O)n(C)c(=O)n2C)cc(OCC)c1OCC`, the inhibition was 1.17%.
Regarding `Cc1cc(Cl)ccc1C(=O)C1CCCN(C(=O)c2cc(C(C)C)no2)C1` (centres undefined), the inhibition came out at 45.6%.
For `CCc1ccccc1NC(=O)N1CCc2ccccc2C1`, the inhibition was -17.5%.
For the molecule `CCCCNC(=O)N1CCc2[nH]c3ccccc3c2C1`, the inhibition was 5.76%.
For the molecule `COC(=O)C1=NN(C(=O)c2ccc(Cl)cc2)C(O)(c2ccccc2)C1` (centres undefined), the inhibition worked out at 79.6%.
`COC(=O)C1=NN(C(=O)c2cccc(Br)c2)C(O)(c2ccc(Cl)cc2)C1` (centres undefined): the inhibition is 75.6%.
Consider `COC(=O)C1=NN(C(=O)c2ccccc2)C(O)(c2ccc([N+](=O)[O-])cc2)C1` (centres undefined), for which the inhibition came out at 21.5%.
On to `CCOC(=O)C1=NN(C(=O)c2ccccc2)C(O)(c2ccc(C)cc2)C1` (centres undefined), for which the inhibition is 73.7%.
In the case of `CCOC(=O)N1N=C(C)CC1(O)c1ccccc1` (centres undefined), the inhibition was -14.8%.
In the case of `Cc1cn(C(=O)c2cccc(Br)c2)c(C)n1`, the inhibition is -0.97%.
As to `OCCC1CN(Cc2nc3ccccc3s2)CCN1C1CCCC1` (centres undefined), the inhibition is -3.44%.
`O=C(CSc1nnc2ccccn12)N1CCc2ccccc2C1`: the inhibition was -9.62%.
With `Cc1ccccc1CN1C(=O)/C(=C\c2ccc(C(=O)NCCN3CCOCC3)cc2)Sc2ccccc21` the figure was 34.3%; with `O=C(COC(=O)c1cccnc1Cl)Nc1cc(S(=O)(=O)N2CCOCC2)ccc1Cl`, -5.03%.
Then `O=C(CC1CCCCC1)NCC1CCCO1` (centres undefined), with 69.3%; and `Cc1ccc(N(Cc2cc3ccc(C)cc3[nH]c2=O)S(=O)(=O)c2ccccc2)c(C)c1`, with 3.45%.
In the case of `CCCCOC(=O)C1CCC[C@@H](C)N1` (some centres undefined), the inhibition was -6.13%.
As to `CCCCOC(=O)C1CCCC(C)N1` (centres undefined), the inhibition was determined as 0.64%.

The values above are taken from PubChem BioAssay AID488890 (Southern Research Specialized Biocontainment Screening …, 2010).
